Assay results published in article PMC13423814.

Assays:
Settings in all cases: DSSO, in cells
[1] = target: TMEM109 (UniProt Q9BVC6)
[2] = target: VPS35L (UniProt Q7Z3J2)
[3] = target: SF3B3 (UniProt Q15393)
[4] = target: UTP4 (UniProt Q969X6)
[5] = target: SF3A2 (UniProt Q15428)
[6] = target: TSSC4 (UniProt Q9Y5U2)
[7] = target: UTP20 (UniProt O75691)
[8] = target: SNW1 (UniProt Q13573)
[9] = target: THOC1 (UniProt Q96FV9)
[10] = target: SF3A1 (UniProt Q15459)
[11] = target: SF3B2 (UniProt Q13435)
[12] = target: SNRPB (UniProt P14678)
[13] = target: SF3B6 (UniProt Q9Y3B4)
[14] = target: TUFM (UniProt P49411)
[15] = target: SH2D4A (UniProt Q9H788)
[16] = target: SERBP1 (UniProt Q8NC51)
[17] = target: SRSF1 (UniProt Q07955)
[18] = target: SRSF6 (UniProt Q13247)
[19] = target: SRSF7 (UniProt Q16629)
[20] = target: SLC25A3 (UniProt Q00325)
[21] = target: UTP18 (UniProt Q9Y5J1)
[22] = target: YWHAZ (UniProt P63104)
YWHAZ, sequence (P63104 whole entry): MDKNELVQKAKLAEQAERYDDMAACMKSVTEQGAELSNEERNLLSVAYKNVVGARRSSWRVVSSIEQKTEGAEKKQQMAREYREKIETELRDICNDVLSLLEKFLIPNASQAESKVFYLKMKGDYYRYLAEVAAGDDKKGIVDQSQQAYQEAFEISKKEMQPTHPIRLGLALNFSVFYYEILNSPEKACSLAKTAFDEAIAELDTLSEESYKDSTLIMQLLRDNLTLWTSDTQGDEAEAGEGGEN

SRSF3, P84103, sequence (P84103 whole entry): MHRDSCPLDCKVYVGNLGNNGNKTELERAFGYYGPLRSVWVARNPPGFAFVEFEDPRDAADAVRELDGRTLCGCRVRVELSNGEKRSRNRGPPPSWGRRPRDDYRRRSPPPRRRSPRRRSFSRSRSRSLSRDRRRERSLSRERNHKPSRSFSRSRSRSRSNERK
SF3B3, sequence (Q15393 whole entry): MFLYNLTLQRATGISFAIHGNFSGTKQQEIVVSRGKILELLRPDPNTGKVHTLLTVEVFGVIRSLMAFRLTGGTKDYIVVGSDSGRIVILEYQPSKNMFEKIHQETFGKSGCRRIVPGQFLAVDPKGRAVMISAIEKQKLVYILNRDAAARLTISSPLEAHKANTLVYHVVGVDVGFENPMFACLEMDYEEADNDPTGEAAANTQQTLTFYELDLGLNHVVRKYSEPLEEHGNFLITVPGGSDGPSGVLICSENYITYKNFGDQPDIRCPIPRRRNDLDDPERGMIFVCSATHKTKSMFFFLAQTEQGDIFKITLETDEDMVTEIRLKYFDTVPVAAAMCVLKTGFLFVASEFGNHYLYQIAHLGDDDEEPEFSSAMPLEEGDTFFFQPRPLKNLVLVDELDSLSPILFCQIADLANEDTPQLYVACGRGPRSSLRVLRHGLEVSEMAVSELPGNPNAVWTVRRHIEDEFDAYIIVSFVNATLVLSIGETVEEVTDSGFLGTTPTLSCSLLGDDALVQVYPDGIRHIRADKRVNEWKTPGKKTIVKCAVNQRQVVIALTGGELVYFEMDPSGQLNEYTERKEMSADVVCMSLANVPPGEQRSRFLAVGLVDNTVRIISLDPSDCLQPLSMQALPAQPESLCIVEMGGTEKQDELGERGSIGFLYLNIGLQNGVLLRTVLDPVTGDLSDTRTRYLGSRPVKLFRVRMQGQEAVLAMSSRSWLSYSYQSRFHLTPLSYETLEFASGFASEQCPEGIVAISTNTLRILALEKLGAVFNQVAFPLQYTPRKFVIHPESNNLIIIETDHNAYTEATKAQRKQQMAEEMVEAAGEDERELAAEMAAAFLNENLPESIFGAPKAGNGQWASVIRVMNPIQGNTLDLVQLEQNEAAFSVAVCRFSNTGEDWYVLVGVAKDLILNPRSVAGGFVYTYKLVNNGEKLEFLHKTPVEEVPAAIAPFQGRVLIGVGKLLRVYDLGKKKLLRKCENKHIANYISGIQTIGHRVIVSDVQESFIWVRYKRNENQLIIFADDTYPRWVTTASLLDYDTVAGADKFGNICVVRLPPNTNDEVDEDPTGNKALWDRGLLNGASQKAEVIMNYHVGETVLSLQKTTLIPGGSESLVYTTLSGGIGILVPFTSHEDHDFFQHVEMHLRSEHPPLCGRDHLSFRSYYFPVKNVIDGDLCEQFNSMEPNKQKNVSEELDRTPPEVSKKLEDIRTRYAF
TMEM109, sequence (Q9BVC6 whole entry): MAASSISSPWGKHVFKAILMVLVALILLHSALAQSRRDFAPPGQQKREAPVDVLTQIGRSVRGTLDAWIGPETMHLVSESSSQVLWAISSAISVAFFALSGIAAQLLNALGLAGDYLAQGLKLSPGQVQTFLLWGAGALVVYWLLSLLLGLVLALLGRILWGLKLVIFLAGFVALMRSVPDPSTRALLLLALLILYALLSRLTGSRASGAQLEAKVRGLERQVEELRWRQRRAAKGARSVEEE
SNRNP200, O75643, sequence (O75643 whole entry): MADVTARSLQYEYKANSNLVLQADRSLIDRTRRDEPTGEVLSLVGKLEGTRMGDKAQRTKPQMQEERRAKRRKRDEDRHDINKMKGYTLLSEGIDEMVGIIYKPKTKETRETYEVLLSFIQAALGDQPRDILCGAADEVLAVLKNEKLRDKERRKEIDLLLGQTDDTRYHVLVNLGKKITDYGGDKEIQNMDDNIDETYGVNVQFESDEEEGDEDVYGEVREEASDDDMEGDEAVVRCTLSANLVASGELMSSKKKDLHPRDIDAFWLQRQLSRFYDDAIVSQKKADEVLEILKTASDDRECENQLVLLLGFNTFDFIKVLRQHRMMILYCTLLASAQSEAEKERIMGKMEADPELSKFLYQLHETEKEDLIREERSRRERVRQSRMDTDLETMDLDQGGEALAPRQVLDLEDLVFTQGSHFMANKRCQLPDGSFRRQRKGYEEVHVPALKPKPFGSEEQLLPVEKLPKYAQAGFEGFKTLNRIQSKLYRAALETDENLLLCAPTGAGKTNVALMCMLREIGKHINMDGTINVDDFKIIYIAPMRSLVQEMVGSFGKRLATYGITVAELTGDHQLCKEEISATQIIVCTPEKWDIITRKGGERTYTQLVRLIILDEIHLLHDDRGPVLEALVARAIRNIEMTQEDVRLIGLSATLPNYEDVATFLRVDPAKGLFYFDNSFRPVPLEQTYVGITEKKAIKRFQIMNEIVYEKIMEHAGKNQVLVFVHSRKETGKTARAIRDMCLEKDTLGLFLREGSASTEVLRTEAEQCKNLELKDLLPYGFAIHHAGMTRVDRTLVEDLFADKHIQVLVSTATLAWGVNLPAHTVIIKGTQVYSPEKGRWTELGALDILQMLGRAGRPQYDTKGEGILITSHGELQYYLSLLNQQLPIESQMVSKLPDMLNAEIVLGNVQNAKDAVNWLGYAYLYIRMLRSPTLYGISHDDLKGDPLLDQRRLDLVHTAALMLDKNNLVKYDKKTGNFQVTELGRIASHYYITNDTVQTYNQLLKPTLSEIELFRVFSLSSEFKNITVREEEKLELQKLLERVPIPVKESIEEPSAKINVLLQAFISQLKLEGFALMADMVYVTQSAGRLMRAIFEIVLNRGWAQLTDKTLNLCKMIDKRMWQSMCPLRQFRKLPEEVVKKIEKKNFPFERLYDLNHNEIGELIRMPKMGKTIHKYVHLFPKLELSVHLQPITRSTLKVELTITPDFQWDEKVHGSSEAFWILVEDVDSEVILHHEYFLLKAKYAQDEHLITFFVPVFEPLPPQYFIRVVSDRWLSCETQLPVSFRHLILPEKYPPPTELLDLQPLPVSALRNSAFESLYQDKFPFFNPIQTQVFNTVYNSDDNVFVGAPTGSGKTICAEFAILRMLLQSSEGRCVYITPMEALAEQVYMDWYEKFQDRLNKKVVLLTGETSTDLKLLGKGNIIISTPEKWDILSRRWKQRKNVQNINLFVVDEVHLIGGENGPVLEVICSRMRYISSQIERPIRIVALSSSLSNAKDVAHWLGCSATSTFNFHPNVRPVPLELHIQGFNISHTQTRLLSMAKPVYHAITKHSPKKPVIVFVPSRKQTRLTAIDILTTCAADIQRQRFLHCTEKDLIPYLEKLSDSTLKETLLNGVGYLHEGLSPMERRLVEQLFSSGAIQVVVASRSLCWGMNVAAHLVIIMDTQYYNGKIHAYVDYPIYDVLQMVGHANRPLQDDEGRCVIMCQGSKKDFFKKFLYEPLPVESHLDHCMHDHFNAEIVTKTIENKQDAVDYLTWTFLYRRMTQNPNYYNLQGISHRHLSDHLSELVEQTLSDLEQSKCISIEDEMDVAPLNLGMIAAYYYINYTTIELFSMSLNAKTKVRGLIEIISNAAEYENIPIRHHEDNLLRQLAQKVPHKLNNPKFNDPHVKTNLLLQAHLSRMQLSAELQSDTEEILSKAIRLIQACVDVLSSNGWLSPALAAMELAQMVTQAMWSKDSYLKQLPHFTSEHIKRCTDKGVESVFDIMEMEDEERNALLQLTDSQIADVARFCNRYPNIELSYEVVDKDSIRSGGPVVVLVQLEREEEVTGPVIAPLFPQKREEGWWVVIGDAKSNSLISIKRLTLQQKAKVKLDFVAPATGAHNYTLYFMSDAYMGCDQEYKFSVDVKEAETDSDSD
TMEM43, Q9BTV4, sequence (Q9BTV4 whole entry): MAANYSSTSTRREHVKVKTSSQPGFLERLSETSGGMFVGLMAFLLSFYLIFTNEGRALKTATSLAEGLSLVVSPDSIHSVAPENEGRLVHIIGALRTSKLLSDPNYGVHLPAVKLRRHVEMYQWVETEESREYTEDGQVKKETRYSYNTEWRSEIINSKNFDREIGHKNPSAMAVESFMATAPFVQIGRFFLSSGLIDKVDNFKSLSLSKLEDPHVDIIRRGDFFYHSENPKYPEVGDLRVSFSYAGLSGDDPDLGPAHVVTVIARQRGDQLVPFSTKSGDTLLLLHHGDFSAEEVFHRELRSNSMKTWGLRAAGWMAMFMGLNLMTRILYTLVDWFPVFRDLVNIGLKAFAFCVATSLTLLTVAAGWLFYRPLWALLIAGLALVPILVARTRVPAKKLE
YWHAB, P31946, sequence (P31946 whole entry): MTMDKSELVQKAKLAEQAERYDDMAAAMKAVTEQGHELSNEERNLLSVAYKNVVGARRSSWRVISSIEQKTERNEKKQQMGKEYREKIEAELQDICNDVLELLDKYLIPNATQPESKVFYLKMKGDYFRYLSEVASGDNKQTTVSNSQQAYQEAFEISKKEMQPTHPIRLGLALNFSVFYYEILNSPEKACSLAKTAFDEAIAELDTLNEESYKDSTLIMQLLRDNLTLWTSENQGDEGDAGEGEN
PPP1CB, P62140, sequence (P62140 whole entry): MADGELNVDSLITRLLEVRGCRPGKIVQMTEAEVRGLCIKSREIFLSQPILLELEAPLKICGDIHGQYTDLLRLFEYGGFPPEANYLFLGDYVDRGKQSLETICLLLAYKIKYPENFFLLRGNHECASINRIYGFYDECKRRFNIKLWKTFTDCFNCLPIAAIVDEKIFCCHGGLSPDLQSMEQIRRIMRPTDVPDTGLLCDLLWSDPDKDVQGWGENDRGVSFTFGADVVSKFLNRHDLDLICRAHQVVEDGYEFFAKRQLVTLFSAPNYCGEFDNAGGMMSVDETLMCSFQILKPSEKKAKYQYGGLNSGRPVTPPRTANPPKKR

## TMEM43, Q9BTV4
[1]
  cross-linked residues: K18 - K215

## CCDC22, O60826
[2]
  cross-linked residues: K519 - K630

## SF3B2, Q13435
[3]
  cross-linked residues: K605 - K1074

## WDR43, Q15061
[4]
  cross-linked residues: K594 - K386

## DNAJC8, O75937
[5]
  cross-linked residues: K135 - K10

## SNRNP200, O75643
[6]
  cross-linked residues: K1883 - K234

## RRP9, O43818
[7]
  cross-linked residues: K113 - K69

## PLRG1, O43660
[8]
  cross-linked residues: K363 - K153

## THOC2, Q8NI27
[9]
  cross-linked residues: K307 - K408

## SNRPA1, P09661
[10]
  cross-linked residues: K221 - K188
[11]
  cross-linked residues: K172 - S319
[12]
  cross-linked residues: K172 - K57

## SF3A2, Q15428
[13]
  cross-linked residues: T11 - K105

## HSPD1, P10809
[14]
  cross-linked residues: K292 - K421

## PPP1CB, P62140
[15]
  cross-linked residues: K25 - K105

## ANXA3, P12429
[1]
  cross-linked residues: K263 - K215

## RPS28, P62857
[16]
  cross-linked residues: K16 - K140

## SRSF3, P84103
[17]
  cross-linked residues: K23 - K30
[18]
  cross-linked residues: K23 - K101
[19]
  cross-linked residues: K85 - K24

## SF3A3, Q12874
[3]
  cross-linked residues: K496 - K974

## SNRPB, P14678
[11]
  cross-linked residues: K57 - S319

## COX4I1, P13073
[20]
  cross-linked residues: K60 - K295

## PWP2, Q15269
[21]
  cross-linked residues: K260 - K172

## RPS20, P60866
[16]
  cross-linked residues: K4 - K39

## YWHAB, P31946
[22]
  cross-linked residues: K13 - K68
